# From PubChem BioAssay
# This excerpt belongs to a sample that is enriched for hits.
# VHR inh color – inhibitors of human VHR1 phosphatase (DUSP3); recombinant VHR phosphatase, colorimetric substrate read-out; inhibition, % at 20 µM; P51452; 0.7% of 50,000 active; in the data active = inhibition above about 60%
# Target sequence (P51452 whole entry, looked up): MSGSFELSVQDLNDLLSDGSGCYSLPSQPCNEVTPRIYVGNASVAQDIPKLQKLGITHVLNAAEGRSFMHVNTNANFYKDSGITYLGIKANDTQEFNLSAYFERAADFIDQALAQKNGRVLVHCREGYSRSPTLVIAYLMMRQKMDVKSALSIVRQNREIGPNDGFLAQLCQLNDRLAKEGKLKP
# Active calls of the source: *.
SMILES,VHR inh color
CCOC(=O)c1c(NC(=O)c2ccc(Cl)c(Cl)c2)sc(C(=O)Nc2ccccc2F)c1C,-12
CCCCOC(=O)c1ccc(NC(C)=O)cc1,-14
Cc1c(C(=O)OC(C)C)sc(NC(=O)COc2ccc(Cl)cc2)c1C(N)=O,8
O=C1Nc2ccccc2C1=Cc1nc2ccccc2c(=O)n1-c1ccc(O)cc1,-8
O=C1NN(c2ccccc2)C(=O)/C1=C\C=C\c1ccccc1,-68
Cc1ccc(S(=O)(=O)Nc2cc(Sc3ncn[nH]3)c(O)c3ccccc23)cc1,100*
O=C1NC(=O)/C(=C\c2ccc(-c3cccc([N+](=O)[O-])c3)o2)S1,-2
COc1ccc(Cl)cc1NC(=O)C1=C(C)NC(=S)NC1c1ccc([N+](=O)[O-])cc1 (stereo not drawn),-10
Cc1ccccc1NCC(=O)N/N=C\c1ccc(Cl)c([N+](=O)[O-])c1,-12
CCN1C(=O)/C(=C/c2cccc(OC)c2OC)C(=O)NC1=S,24
O=C1CC(c2ccccc2)CC2=C1C(c1ccc(F)c(F)c1)Nc1ccccc1N2 (stereo not drawn),104*
O=[N+]([O-])c1ccc(CCNC2CCCCC2)cc1,-16
CCOc1cc(/C=C/c2[nH]c(=O)[nH]c(=O)c2[N+](=O)[O-])ccc1O,-16
Cc1cccc(NC(=O)C2C(c3ccccc3)C=CC(c3ccccc3)C2C(=O)O)c1C (stereo not drawn),98*
O=C1NC(=O)N(c2ccccc2)C(=O)/C1=C\c1ccc(-c2cccc(C(=O)O)c2)o1,-24
COc1ccc(/C=C/C(=O)NC2CCCCCC2)cc1OC,-22
C1=C=CC(OCCOc2ccc(/C=N/n3cnnc3)cc2)=CC=1,-16
Cc1ccc(C)c(S(=O)(=O)Nc2cc(Br)c(O)c3ccccc23)c1,10
Clc1cccc(Cl)c1OCCCN1CCCCC1,2
O=C1CC(c2ccc(Cl)cc2)CC2=C1C(c1ccc3c(c1)OCO3)Nc1ccccc1N2 (stereo not drawn),-20
Cc1cc(Br)ccc1N1C(=O)/C(=C/c2ccc(N(C)C)cc2)C(=O)NC1=S,69*
O=C(NCc1cccnc1)c1ccc(C#Cc2ccccc2)cc1,-6
CC(C)(C)N1C(=O)NC(=O)C(=Cc2ccc(Br)s2)C1=O,-18
O=C1c2ccccc2CCC1C1(O)C(=O)Nc2ccccc21 (stereo not drawn),-1
O=c1[nH]c(=O)n(-c2ccccc2Cl)c(O)c1C=C1C=CC=N1,2
SMILES,VHR inh color
Nc1cccc(C2=Nc3cccc4cccc(c34)N2)c1,85*
O=C1NN(c2ccccc2)C(=O)/C1=C/c1ccc(-c2ccc(F)cc2)o1,-15
COc1ccc(C(=O)/C=C/c2ccc(OC)c([N+](=O)[O-])c2)cc1,-8
O=C1CC(N2CCN(c3ccccn3)CC2)C(=O)N1c1cc(Cl)cc(Cl)c1 (stereo not drawn),-94
O=C(Nc1cccc(Br)c1)C1C2CCC3C(CCC21)C3(Cl)Cl (stereo not drawn),-2
CCOC(=O)c1c(NC(=O)c2ccc(C)c([N+](=O)[O-])c2)sc(C(=O)Nc2ccccc2OC)c1C,116*
CC1(C)c2ssc(=S)c2-c2ccccc2N1C(=O)CN1CCCCC1,98*
O=C(Nc1ccccc1)C1C2/C=C\CCCCC21 (stereo not drawn),100*
C=CCN1C(=O)/C(=C/c2ccccc2Cl)C(=O)NC1=S,-2
CC(=O)ONC(=NCc1ccccc1)c1nonc1N,-16
O=C(/C=C/c1ccccc1Cl)NCC1CCCO1 (stereo not drawn),-12
CC1(C)c2ssc(=S)c2-c2ccccc2N1C(=O)CSc1nnc(N)s1,-2
CC(=O)Nc1ccc2c(c1)C1C=CCC1C(C(=O)O)N2 (stereo not drawn),-2
Cc1c(C(=O)Oc2ccc(Cl)cc2)cccc1[N+](=O)[O-],-27
Cc1cc(/C=N/N2C(=O)c3ccccc3C2=O)c(C)n1C,-21
O=C1NC(=S)N(c2ccccc2)C(=O)/C1=C/c1cc(Cl)cc(Cl)c1O,18
Nc1cccc(-c2cc(C(=O)O)c3ccccc3n2)c1,0
COc1ccc(C(N=C2NS(=O)(=O)c3cc([N+](=O)[O-])ccc32)c2ccccc2)cc1 (stereo not drawn),-2
O=C(O)c1cc(-c2cn[nH]c2-c2ccccc2)nc2ccc3ccccc3c12,110*
Fc1ccc(OCCOc2ncnc3ccccc23)cc1,-13
O=c1c2c(nc3cc(-c4ccco4)[nH]n13)CCS2,8
Cc1[nH]c2ccccc2c1/C=C/c1nc2ccccc2c(=O)n1-c1ccc([N+](=O)[O-])cc1,8
COc1ccc(N2C(=O)/C(=C/c3ccc(-c4ccc(C(=O)O)cc4)o3)C(=O)NC2=S)cc1,32
Cc1ccc(/C=C2\C(=O)NC(=S)N(c3ccc(Br)cc3)C2=O)o1,26
CCN1C(=O)/C(=C/c2ccoc2)C(=O)NC1=S,93*
SMILES,VHR inh color
Cn1/c(=N/N=C/C=C/c2ccco2)sc2ccccc21,114*
Cc1ccc(C)n1-c1ccc(SCC(=O)O)cc1,91*
Cc1ccc(C)n1-c1ccc(OCC(=O)O)cc1,29
COc1ccc(C(=O)Nc2ccc3oc(-c4ccc(OC)c(Cl)c4)nc3c2)cc1Cl,6
COc1cc(C(=O)N2c3ccccc3-c3c(ssc3=S)C2(C)C)cc(OC)c1OC,10
C=CCN1C(=O)/C(=C\c2ccc(-c3ccc([N+](=O)[O-])cc3Br)o2)C(=O)NC1=S,30
Cc1ccc(OCC(=O)NCc2ccc(F)cc2)cc1,-6
O=C(Nc1ccc(Cl)c(Cl)c1)C1C2/C=C\CCCCC21 (stereo not drawn),-14
O=C1C2C3C=CC(C2C(=O)N1c1ccccc1F)C1C(=O)N(c2ccccc2F)C(=O)C31 (stereo not drawn),-3
Cc1ccc(NC(=O)c2cc(C(=O)Nc3ccc(C)c(C)c3)cc(N3C(=O)c4ccccc4C3=O)c2)cc1C,-4
CCC(CC)NCc1c[nH]c2ccccc12,-12
CC(=O)N(C)c1ccc(N2CCCCC2)c2c1C(=O)c1ccccc1C2=O,-22
CC1=NN(c2ccccc2)C(=O)/C1=C/c1cccn1-c1ccc([N+](=O)[O-])cc1,-22
N#CC(C(=O)Nc1cccc2ccccc12)=C1CCCC1,47
Cc1cc(NS(=O)(=O)c2ccc(Nc3nc(-c4ccccn4)cs3)cc2)no1,3
CC1(C)OC(=O)C(=Cc2ccc(I)o2)C(=O)O1,87*
Cc1ccc(N2NC(=O)/C(=C/C=C/c3ccccc3)C2=O)cc1C,-8
O=C(O)CCCCCN1C(=O)C(O)=C(C(=O)/C=C/c2ccccc2)C1c1ccc(F)cc1 (stereo not drawn),-4
